Active and inactive are the calls of the source. No stated cut-off is given here; in the data, active means inhibition above about 31%; inactive means the rest.

The nature of the first experiment: reversal of MRP1-mediated doxorubicin resistance, pilot screen, H69AR cells, doxorubicin co-treatment (AID 601). The settings on record: H69AR cells, CellTiter-Glo, 72 h; compound alone cytotoxicity; at 10 µM. A general note: Cellular ATP, detected with luciferase, serves as a proxy for viable cell number.
Broadly, the viability is a read-out of living cells in per cent, often relative to untreated cells. Regarding `COC(=O)c1c(C(=O)OC)n(CCCN)c2ccc(C)cc12`, the viability was 89.7%.

As for `CN(CC(=O)Nc1ccccc1Cl)C(=O)COC(=O)CNC(=O)c1ccc(Br)o1`, the viability was found to be 104%.

For `O=C(CN1C(=O)CC(c2ccccc2)=Nc2ccccc21)NCc1ccco1`, the viability was determined as 92.3%.

The next experiment is described as follows: 384-well plate pilot, post-Golgi transport modulator project, inhibition of yeast transport mutant growth (AID 636). Particulars: absorbance 615 nm, about 18 h, stronger effect = higher value.
For orientation: inhibition means the relative decrease from the control value, in per cent. In the case of `CC1(C)CC(=O)C2=C(C1)N(Cc1ccco1)C(=O)C2(NC(=O)C1CCCCC1)C(F)(F)F` (configuration not stated), the inhibition was -4.47% (inactive).

`C=CCn1c(=S)[nH]c2nc3c(cc2c1=O)COC(C)(C)C3`: the inhibition was -5.06% (inactive).

On to `CC(=O)Nc1ccc(S(=O)(=O)N(CC(=O)O)Cc2ccccc2)cc1`, for which the inhibition was -2.47% (inactive).

Consider `Cc1cccc2cc(C#N)c(SCCN3CCCCC3)nc12`, for which the inhibition is 1.35% (inactive).

On to `CSc1nnc(-c2cnccn2)n1C`, for which the inhibition is -0.39% (inactive).

As to `COc1ccccc1NC1=NC2(CCCC2)N=C(N)N1`, the inhibition was -2.6% (inactive).

With `CC(C)C(c1nnnn1C1CCCC1)N1CCCc2ccccc21` (configuration not stated), the inhibition is 1.33% (inactive).

For `COc1cc(NC(=O)c2cc(-n3cnnc3)ccc2Cl)cc(OC)c1`, the inhibition was 0% (inactive).

On to `Cc1ccc(OCc2nnc(SCC(=O)N3CCOCC3)n2C)cc1`, for which the inhibition was -0.93% (inactive).

Turning to `CCc1nc(C)ccc1OCC(=O)O`, the inhibition was 4.8% (inactive).

In the case of `CCCOc1ccc(N2C(=O)CC(NCCCN3CCC(C(N)=O)CC3)C2=O)cc1` (configuration not stated), the inhibition is -1.97% (inactive).

For `CC1CCCCN1CCNS(=O)(=O)c1ccc2c(c1)oc(=O)n2C` (configuration not stated), the inhibition was -6.13% (inactive).

As for `COc1cccc(C(c2nnnn2Cc2ccccc2)N2CCN(C(=O)c3ccco3)CC2)c1OC` (configuration not stated), the inhibition was -1.84% (inactive).

With `COc1ccc(S(=O)(=O)N2CCC(C(=O)NCc3ccco3)CC2)cc1`, the inhibition was -4.53% (inactive).

Regarding `CSC1CCCCC1(O)CSc1nc2c(cc1C#N)CCCC2` (configuration not stated), the inhibition is -0.66% (inactive).

Take `CCSc1nnc(NC(=O)c2cc(C)oc2C)s1`: the inhibition was -3.55% (inactive).

For `COC(=O)c1ccc(CN(c2ccccc2OC)S(=O)(=O)c2cccs2)o1`, the inhibition is -6.88% (inactive).

On to `O=C1c2cccnc2C(=O)N1c1cccc(-c2nc3ccccc3o2)c1`, for which the inhibition is -6.27% (inactive).

In the case of `COc1ccc(S(=O)(=O)Nc2ccc3c(c2)OCO3)cc1Cl`, the inhibition is -6.67% (inactive).

For the compound `CC1CC(C)CN(CCCNC(=O)c2ccc3c(c2)NC(=O)C(N2CCCCC2)S3)C1` (configuration not stated), the inhibition is 2.4% (inactive).

As for `Cc1cc(NC(=O)C2CCCC2)nc2c1c(=O)oc1ccccc12`, the inhibition is -5.45% (inactive).

Turning to `Cc1cccc(NC(=O)CN(C)S(=O)(=O)c2ccccc2)n1`, the inhibition was -6.18% (inactive).

For `O=C1c2ccccc2C(=O)N1CCCCN1CCN(CCCCN2C(=O)c3ccccc3C2=O)CC1`, the inhibition was -7.33% (inactive).

With `CCOC(=O)c1sc(NS(=O)(=O)c2ccc(NC(C)=O)cc2)nc1C`, the inhibition was -1.97% (inactive).

As for `O=C(NCc1ccc(F)cc1)c1cc(-c2ccco2)on1`, the inhibition is -2.89% (inactive).

In the case of `COc1cccc(C(=O)Nc2cccc(C(=O)N3CCOCC3)c2)c1`, the inhibition was -4.68% (inactive).

As for `Cc1nc(SCC(=O)c2c[nH]c3ccccc23)n[nH]1`, the inhibition is -7.5% (inactive).

Turning to `CCOC(=O)C1CCN(S(=O)(=O)c2cccc(-c3csc(C)n3)c2)CC1`, the inhibition is -5.2% (inactive).

In the case of `COc1ccc2c(c1)CCc1c(C(=O)N3CC4(C)CC3CC(C)(C)C4)noc1-2` (configuration not stated), the inhibition is -2.34% (inactive).

`C=CCn1c(SCc2cc(=O)n3ccsc3n2)nnc1C1CCCCC1`: the inhibition is -5.19% (inactive).

As to `CCOC(=O)C1C(=O)NC(SCC(=O)Nc2nccs2)=C(C#N)C1c1ccccc1OCC` (configuration not stated), the inhibition is -1.45% (inactive).

`Cc1ccc(-c2nc(-c3cccnc3)no2)c(C)c1`: the inhibition is -6.49% (inactive).

As for `COC(=O)c1[nH]c(C)c(/C(O)=C2\C(=O)C(=O)N(CCCN3CCOCC3)C2c2ccccn2)c1C` (configuration not stated), the inhibition was -0.53% (inactive).

With `CCOc1ccccc1NC(=O)CCSc1nc2n[nH]c(C)c2c(=N)n1-c1ccccc1Cl`, the inhibition was -3.03% (inactive).

On to `CC(=O)c1cc(-c2ccccc2)n(CC(=O)N2CCN(C3CCCC3)CC2)c1C`, for which the inhibition is -5.58% (inactive).

For the compound `O=c1ccn(Cc2ccccc2Cl)cc1`, the inhibition was -4.47% (inactive).

`COC(=O)c1c(C(=O)OC)n(CCCN)c2ccc(C)cc12`: the inhibition is -0.52% (inactive).

Turning to `CN(CC(=O)Nc1ccccc1Cl)C(=O)COC(=O)CNC(=O)c1ccc(Br)o1`, the inhibition is 0.39% (inactive).

Regarding `O=C(CN1C(=O)CC(c2ccccc2)=Nc2ccccc21)NCc1ccco1`, the inhibition is -1.82% (inactive).

(Values after PubChem BioAssay.)
